Here are results for 6 compounds from PubChem BioAssay.

A short description of experiment [1]: stimulators of insulin release from INS-1E, primary screen, cell-based, 5 mM glucose, NPC library (AID 1117329;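 active = compound raises insulin release from rat beta cells at 5 mM glucose, no numeric limit stated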). Particulars: rat INS-1E insulin secretion, at 10 µM, stronger effect = higher value.
A short description of experiment [2]: growth inhibition of GSK3B-pretreated HCT116 cells – cell-based, CellTiter-Glo, 0.2 to 20 µM (AID 1117336;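 active = compounds lowering colon cancer cell viability after pretreatment blocking the GSK3B kinase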). Particulars: HCT116 viability after GSK3B inhibitor, at 20 µM, stronger effect = higher value. In general terms: ATP-based viability assays read luminescence as a measure of living cells.
Experiment [3] in a line: inhibition of endothelial tube formation, primary screen, imaging, VEGF stimulated, CD31 staining, tube area, NPC library (AID 1117340;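 active = compound that reduces growth-factor-driven endothelial tube area in a mixed cell culture, no cutoff stated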). The following applies: VEGF-stimulated ADSC/ECFC co-culture, at 10 µM, stronger effect = higher value.
Experiment [4] is described as follows: glucagon-like peptide 1 release enhancers, primary assay, NCI-H716 cell line, NPC library (AID 1117341;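 active = compound raises GLP1 secretion from the human gut endocrine cells, with no numeric limit stated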). Particulars: NCI-H716 cells, at 10 µM, stronger effect = higher value.
Experiment [5] is described as follows: HCT116 colon cancer cell growth inhibition, primary screen, CellTiter-Glo luminescence, NPC library (AID 1117342;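 active = compounds that lower survival of HCT116 colon cancer cells in the luminescence readout, no numeric limit stated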). Particulars: at 20 µM (top of the series).
Experiment [6] is described as follows: CellTiter-Glo luminescent readout of SW480 viability loss, NPC library primary (AID 1117343;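 active = compounds that lower viability of the colon cancer cells in the luminescence readout, with no numeric limit stated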). Particulars: CellTiter-Glo luminescence; at 20 µM (top of the series).
Experiment [7] is described as follows: decreased DLD-1 cellular survival, CellTiter-Glo luminescent readout, NPC compound collection, primary HTS (AID 1117346;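 active = compounds that lower survival of DLD-1 colon cancer cells in the luminescence readout, no cutoff given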). Particulars: DLD-1 viability, CellTiter-Glo luminescence; at 20 µM (top of the series).
A short description of experiment [8]: modulation of C. elegans fzo-1 (AID 1259413).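 Also: fzo-1 mutant C. elegans worms in liquid wells.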 The following applies: C. elegans fzo-1 modulator screen, mean read-out; stronger effect = higher value.
The nature of experiment [9]: differential killing of epithelial or mesenchymal cells, primary screen, imaging, PC-3E GFP, TEM4-18 mCherry, co-culture (AID 1345086;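 active = compounds killing one labelled cell type while sparing the other, by normalised counts and ratio limits, not self-fluorescent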;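 as to all read-outs here: cells exposed to compound for 72 h before imaging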;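 as to red/green cell ratio (normalised): normalised mesenchymal count divided by normalised epithelial count so high means epithelial killing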). Particulars: imaging cell counts, at 1 µM; for red/green cell ratio (normalised): actives lie on both sides, counts scaled to control wells, 1 = unselective.
For experiment [10], the system named is Aerobactin synthetase IucA (Klebsiella pneumoniae). The experiment can be described thus: IucA aerobactin synthetase inhibitors, biochemical, Tocris library, absorbance (AID 1345561).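 Also: 100% = enzyme without compound and 0% = no enzyme.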 The following applies: purified IucA enzyme assay, absorbance (OD) read-out; stronger effect = lower value;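 tested at 8 µM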.
A short description of experiment [11]: growth inhibition of DIPG glioma cells, dose response, cell-based, SU-DIPG-XVII, MIPE5.0, CellTiter-Glo, qHTS (AID 1347060; cut-off not given, nearly all actives have AC50 up to about 26 µM). Particulars: SU-DIPG-XVII viability, CellTiter-Glo ATP luminescence.
Experiment [12] in a line: growth inhibition of DIPG glioma cells, dose response, cell-based, SU-DIPG-XIII, MIPE4.0, CellTiter-Glo, qHTS (AID 1347061; cut-off not given, nearly all actives have AC50 up to about 37 µM;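 also: cells exposed to compound for 48 hours before readout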). The following applies: SU-DIPG-XIII viability, CellTiter-Glo ATP luminescence.
Experiment [13] in a line: growth inhibition of DIPG glioma cells, dose response, cell-based, JHH-DIPG-1, MIPE4.0, CellTiter-Glo, qHTS (AID 1347062; cut-off not given, nearly all actives have AC50 up to about 27 µM). Particulars: JHH-DIPG-1 viability, CellTiter-Glo ATP luminescence.
Experiment [14] is described as follows: growth inhibition of DIPG glioma cells, dose response, cell-based, SU-DIPG-XIII, MIPE5.0, CellTiter-Glo, qHTS (AID 1347064; cut-off not given, nearly all actives have AC50 up to about 23 µM). Particulars: SU-DIPG-XIII viability, CellTiter-Glo ATP luminescence.
A short description of experiment [15]: growth inhibition of DIPG glioma cells, dose response, cell-based, SU-DIPG-IV, MIPE4.0, CellTiter-Glo, qHTS (AID 1347063; cut-off not given, nearly all actives have AC50 up to about 30 µM;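 also: compound exposure lasted 48 hours before the viability readout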). Particulars: SU-DIPG-IV viability, CellTiter-Glo ATP luminescence.
Setting [16] is: measured here: epithelial PC-3E GFP cell survival.
The mark [17] stands for this setting: measured here: mesenchymal TEM4-18 mCherry cell survival.

Records with an inconclusive call do not appear. The source made the active and inactive calls. Unless noted, no rule for the calls is given here.

On to `Oc1ccc(C2CNCCc3c2cc(O)c(O)c3Cl)cc1` (configuration not stated), for which the insulin secretion stimulation in [1] was 5.4% (inactive). Also, the viability decrease in experiment [2] was 66.2% (active). For the same compound, the tube area decrease in experiment [3] is 42.2% (active). The GLP1 secretion stimulation in [4] is 1% (inactive). In addition, the inhibition of viability in [5] was 50.2% (active). In addition, the viability decrease (inhibition) in [6] was 50.9% (active); in [7], 29.6% (inactive). In [8], the mean signal was 286 (inactive). Besides, in [9], the red/green cell ratio (normalised) was 1.06 (inactive). The normalised cell number stood at 1.1 in experiment [9] (setting [16]) and 1.17 in experiment [9] (setting [17]). In experiment [10], the remaining activity was 110% (inactive). Moreover, the call in experiment [11], in experiment [12], in [13] and in experiment [14] was inactive.

Consider `c1cnc(N2CCN(Cc3ccc4c(c3)OCO4)CC2)nc1`, for which the insulin secretion stimulation in [1] is 1% (inactive). For the same compound, the viability decrease in experiment [2] is -13.4% (inactive). Further, in experiment [3], the tube area decrease is -4.5% (inactive). In addition, the GLP1 secretion stimulation in experiment [4] was 10.3% (inactive). Further, in [5], the inhibition of viability was 4.13% (inactive). Also, the viability decrease (inhibition) in experiment [6] is -7.2% (inactive); in [7], -20% (inactive). Moreover, the mean signal in experiment [8] was 255 (inactive). The red/green cell ratio (normalised) in experiment [9] was 1.12 (inactive). For the same compound, the normalised cell number in experiment [9] (setting [16]) was found to be 0.85; in experiment [9] (setting [17]), 0.96. For the same compound, the remaining activity in experiment [10] is 119% (inactive).

As to `Nc1ccc(O)c(C(=O)O)c1`, the insulin secretion stimulation in [1] was -1.5% (inactive). For the same compound, the viability decrease in experiment [2] was 2.55% (inactive). The tube area decrease in experiment [3] is -5.5% (inactive). Besides, the GLP1 secretion stimulation in experiment [4] is -4.4% (inactive). Also, the inhibition of viability in [5] was 6.8% (inactive). For the same compound, the viability decrease (inhibition) is 22.9% (inactive) in [6] and 20.4% (inactive) in experiment [7]. In experiment [8], the mean signal was 261 (inactive). Further, in experiment [9], the red/green cell ratio (normalised) was 1.19 (inactive). The normalised cell number was determined as 1.04 in [9] (setting [16]) and 1.24 in [9] (setting [17]).

For the compound `O=C(O)/C=C/c1ccc(Cn2ccnc2)cc1`, the insulin secretion stimulation in experiment [1] was 1.9% (inactive). Further, the viability decrease in experiment [2] was -15.3% (inactive). Also, the tube area decrease in experiment [3] was 3% (inactive). Also, the GLP1 secretion stimulation in experiment [4] is 5.1% (inactive). Further, the inhibition of viability in experiment [5] was 6.1% (inactive). Besides, the viability decrease (inhibition) in experiment [6] is 9.3% (inactive); in [7] it was 9% (inactive). Besides, the mean signal in [8] is 275 (inactive). Further, the red/green cell ratio (normalised) in experiment [9] was 1.06 (inactive). In addition, the normalised cell number came to 1 in experiment [9] (setting [16]) and 1.05 in experiment [9] (setting [17]). Moreover, the remaining activity in experiment [10] was 107% (inactive). Further, the result in experiment [11], in [12], in experiment [13], in experiment [15] and in [14] was inactive.

For the compound `CCc1oc2ccccc2c1C(=O)c1cc(Br)c(O)c(Br)c1`, the insulin secretion stimulation in experiment [1] was 4.6% (inactive). For the same compound, the viability decrease in experiment [2] was 116% (active). Besides, in experiment [3], the tube area decrease was 101% (active). Further, the GLP1 secretion stimulation in experiment [4] was 21.4% (active). Moreover, in experiment [5], the inhibition of viability is 124% (active). The viability decrease (inhibition) in [6] was 154% (active); in [7], 101% (active). For the same compound, the mean signal in experiment [8] was 252 (inactive). In experiment [9], the red/green cell ratio (normalised) is 0.88 (inactive). In addition, the results for the normalised cell number in [9] (setting [16]) and in [9] (setting [17]) were 1.08 and 0.95, respectively.

Regarding `COc1cc2nc(N3CCN(C(=O)C4CCCO4)CC3)nc(N)c2cc1OC` (configuration not stated), the insulin secretion stimulation in experiment [1] was 0.35% (inactive). Moreover, the viability decrease in [2] is 7.5% (inactive). Moreover, the tube area decrease in experiment [3] was 9.3% (inactive). Also, the GLP1 secretion stimulation in experiment [4] was 1.3% (inactive). Besides, the inhibition of viability in [5] is -9.1% (inactive). For the same compound, the viability decrease (inhibition) in experiment [6] was -2.8% (inactive); in experiment [7], 5.5% (inactive). Moreover, the mean signal in experiment [8] is 236 (inactive). In addition, the red/green cell ratio (normalised) in [9] is 0.95 (inactive). In addition, the normalised cell number in experiment [9] (setting [16]) is 0.99; in [9] (setting [17]), 0.94. The remaining activity in experiment [10] is 115% (inactive). For the same compound, the compound was called inactive in experiment [12], in experiment [13] and in experiment [15].

One may read the remaining activity as the signal under treatment as a percentage of the control signal.
